Structures are written as SMILES. Hit rate of the full screen: of about 39,000 compounds, about 500 (1.3%) were called active. What follows is part of a selection rich in actives, with near analogues and random picks from the rest.

In this experiment the test system is S. aureus RN4220. Description: growth inhibition call (relative growth <= 0.2). The note with it: 50 µM.
On to `CCS(=O)(=O)Nc1ccc2c(c1)C(=O)N(C)C[C@H](OC)[C@@H](C)CN(Cc1nccs1)[C@H](C)CO2`, for which the growth inhibition call was “inactive”.
Take `COc1ccc(S(=O)(=O)Nc2ccc3c(c2)C(=O)N([C@H](C)CO)C[C@@H](C)[C@@H](CN(C)C(=O)NC2CCCCC2)OCCCC[C@H](C)O3)cc1`: the growth inhibition call was “inactive”.
As to `CC(C)NC(=O)N(C)C[C@H]1Oc2ccc(NC(=O)Cc3ccccc3)cc2C(=O)N([C@H](C)CO)C[C@@H]1C`, the growth inhibition call is “inactive”.
To `CC(O)C1C(=O)N2C(C(=O)[O-])=C(SC3Cn4cnc[n+]4C3)C(C)C12` (configuration not stated) belongs “inactive”; to `C[C@H]1CC/C=C\[C@H]2O[C@@]34C=CCN(c5ccc6ccccc6c5)C(=O)[C@H]3N(CCCO)C(=O)[C@@H]4[C@@H]2C(=O)O1`, “inactive”; to `CCC(=C(CC)c1ccc(O)cc1)c1ccc(O)cc1`, “inactive”.
To `O=C(NCc1ccc(Oc2ccccc2)cc1)c1nc(-c2cc(Br)c(O)c(Br)c2)no1` belongs “active”.
As for `COc1ccc(S(=O)(=O)Nc2cccc3c2O[C@@H](CN(C)S(=O)(=O)c2cn(C)cn2)[C@@H](C)CN([C@H](C)CO)C3=O)cc1`, the entry is “inactive”; as for `CCCCCCCCCCCCC[N+](C)(C)Cc1ccccc1.O.[Cl-]`, “inactive”; as for `Cc1onc(C(=O)O)c1[N+](=O)[O-]`, “inactive”.
`CO[C@H](CN(C)S(=O)(=O)c1cn(C)cn1)[C@H](C)CN(C(=O)Nc1ccc(C(F)(F)F)cc1)[C@@H](C)CO`: the growth inhibition call is “active”.
To `COc1ccc(S(=O)(=O)N(C)C[C@@H]2Oc3ccc(NS(=O)(=O)c4cccs4)cc3CC(=O)N([C@@H](C)CO)C[C@H]2C)cc1` belongs “inactive”; to `C#CCOc1ccc(-c2c(C(=O)NC3CCCCC3)oc(OC)c2S(=O)(=O)c2ccc(Cl)cc2)cc1`, “inactive”.
As for `CC(C)NC(=O)Nc1ccc2c(c1)C(=O)N([C@H](C)CO)C[C@H](C)[C@@H](CN(C)C(=O)Nc1ccc(F)cc1)OCCCC[C@@H](C)O2`, the entry is “inactive”; as for `C[C@@H]1CN([C@H](C)CO)C(=O)c2ccccc2-c2ccccc2CO[C@@H]1CN(C)Cc1ccc(C(F)(F)F)cc1`, “inactive”.
To `Cc1noc(C)c1NC(=O)Nc1ccc2c(c1)CC(=O)N([C@@H](C)CO)C[C@@H](C)[C@@H](CN(C)S(C)(=O)=O)O2` belongs “inactive”; to `C[C@@H]1CN([C@H](C)CO)C(=O)c2cc(NC(=O)CCN3CCOCC3)ccc2O[C@H]1CN(C)C(=O)Nc1ccc2c(c1)OCO2`, “inactive”.
Consider `C[C@@H]1CN([C@H](C)CO)C(=O)c2cccc(NC(=O)Nc3ccc(C(F)(F)F)cc3)c2O[C@@H]1CN(C)C(=O)NC1CCCCC1`, for which the growth inhibition call is “inactive”.
To `C[C@H]1CN([C@@H](C)CO)S(=O)(=O)c2ccc(C#CC(C)(C)O)cc2O[C@H]1CN(C)Cc1ccc(F)cc1` belongs “inactive”; to `COc1ccc(NC(=O)Nc2ccc3c(c2)C(=O)N([C@@H](C)CO)C[C@@H](C)[C@H](CN(C)Cc2ccncc2)OCCCC[C@@H](C)O3)cc1`, “inactive”.
Regarding `O=C(Nc1cc(C(F)(F)F)cc(C(F)(F)F)c1)Nc1cnn(-c2ccc([N+](=O)[O-])cc2)c1C(F)(F)F`, the growth inhibition call is “inactive”.
As for `C[C@@H]1CN([C@H](C)CO)C(=O)c2cc(NC(=O)c3ccncc3)ccc2O[C@@H]1CN(C)Cc1ccc(C(=O)O)cc1`, the entry is “inactive”.
As for `Cc1ccccc1S(=O)(=O)N1[C@@H]2Cn3c(cccc3=O)[C@H]1[C@@H](C(=O)N1CCOCC1)[C@@H]2CO`, the entry is “inactive”.
To `Cc1cc(CN)cc(C)c1NC(=O)c1ccc(-c2cc(Cl)ccc2Cl)o1` belongs “active”; to `CCCNC(=O)C[C@H]1CC[C@H]2[C@@H](COc3ccc(NC(=O)c4ccc5c(c4)OCO5)cc3C(=O)N2C)O1`, “inactive”; to `CCCCCCc1nc(-c2cc(C)c(OC)c(C)c2)cc2c1[Si](C(C)C)(C(C)C)O[C@H]2c1ccccc1`, “inactive”.
As to `CCOC(=O)c1cc2c(c(-c3ccccc3)n1)[C@@H](CCO[Si](C)(C)C(C)(C)C)N(S(=O)(=O)C(C)(C)C)C2`, the growth inhibition call is “inactive”.
As for `O=C(C[C@H]1CC[C@H]2[C@@H](COC[C@H](O)CN2C(=O)Nc2ccc(C(F)(F)F)cc2)O1)NCc1ccncn1`, the entry is “inactive”; as for `CN(C)c1cc(CNCC(C)(C)C)c(O)c2c1C[C@H]1C[C@H]3[C@H](N(C)C)C(=O)[C@H](C(N)=O)C(=O)[C@@]3(O)C(=O)[C@@H]1C2=O`, “active”; as for `C[C@@H]1CN([C@@H](C)CO)C(=O)c2cc(NC(=O)C3CCCCC3)ccc2O[C@@H](C)CCCCO[C@H]1CN(C)C(=O)c1ccccc1`, “inactive”.
On to `C[C@H](CO)N1C[C@H](C)[C@@H](CN(C)C(=O)Nc2ccc(C(F)(F)F)cc2)Oc2c(NS(C)(=O)=O)cccc2C1=O`, for which the growth inhibition call was “inactive”.
As for `C[C@H](CO)N1C[C@H](C)[C@@H](CN(C)C(=O)Nc2cccc3ccccc23)Oc2ccc(NC(=O)Cn3cnnn3)cc2CC1=O`, the entry is “inactive”; as for `COc1ccc(S(=O)(=O)N(C)C[C@@H]2Oc3ccc(NC(=O)c4ccncc4)cc3C(=O)N([C@H](C)CO)C[C@@H]2C)cc1`, “inactive”.
As for `C[C@@H]1CN([C@@H](C)CO)C(=O)Cc2cc(NS(=O)(=O)c3cn(C)cn3)ccc2O[C@@H]1CN(C)CC1CCCCC1`, the entry is “inactive”; as for `CN1C(=O)c2cc(NC(=O)C3CCC3)ccc2OC[C@@H]2O[C@H](CC(=O)NCCc3ccncc3)CC[C@@H]21`, “inactive”.
As for `Cn1sc(=O)n(Cc2ccccc2)c1=O`, the entry is “active”; as for `COc1cc(C(=O)NS(=O)(=O)c2ccccc2C)ccc1Cc1cn(C)c2ccc(NC(=O)OC3CCCC3)cc12`, “active”; as for `C[C@H](CO)N1C[C@H](C)[C@H](CN(C)S(=O)(=O)c2ccc(Oc3ccccc3)cc2)OCc2cnnn2CCCC1=O`, “inactive”.
`O=C(N[C@H](c1ccc(F)cc1)c1ccc2ccccc2n1)C1CCN(Cc2ccc3ccccc3n2)CC1`: the growth inhibition call is “inactive”.
`COc1ccc(NC(=O)Nc2ccc3c(c2)C(=O)N([C@@H](C)CO)C[C@H](C)[C@H](CN(C)C(=O)c2ccccc2)OCCCC[C@@H](C)O3)cc1`: the growth inhibition call is “inactive”.
To `Nc1ccc(O)cc1` belongs “inactive”; to `O=C1OC2(c3ccc(O)cc3Oc3cc(O)ccc32)c2ccccc21`, “inactive”; to `CNC[C@@H]1Oc2ccc(NS(=O)(=O)c3cn(C)cn3)cc2C(=O)N([C@@H](C)CO)C[C@@H]1C`, “inactive”.
As for `CCC1OC(=O)C(C)C(OC2CC(C)(OC)C(O)C(C)O2)C(C)C(OC2OC(C)CC(N(C)C)C2O)C(C)(O)CC(C)C(=NOCOCCOC)C(C)C(O)C1(C)O` (configuration not stated), the entry is “active”; as for `CN[C@@H]1[C@@H](O[C@@]2(C)O[C@H](CO)[C@@H](N)[C@H](O)[C@H]2O)O[C@H]2C[C@@H](N)[C@@H](O[C@H]3[C@H](O)[C@@H](O)[C@H](N)C[C@@H]3N)O[C@@H]2[C@@H]1O`, “inactive”.
Regarding `Cc1ccc2nc([C@H](N)C(C)C)[nH]c2c1`, the growth inhibition call is “inactive”.
As for `COc1cccc2c1C(=O)c1c(O)c3c(c(O)c1C2=O)C[C@](O)(C(C)=O)C[C@H]3O[C@H]1C[C@@H](N)[C@@H](O)[C@@H](C)O1`, the entry is “active”.

(Values after the antibiotic and cytotoxicity screens of Wong et al. (2023).)
